Only some compounds are listed: those with a hit (about 19% of all), similar ones and a draw of the others.
TDP1 cell noCPT: qHTS for Inhibitors of human tyrosyl-DNA phosphodiesterase 1 (TDP1): qHTS in cells in absence of CPT. DT40 Tdp1-/- hTDP1 cells, no CPT, ATP luminescence, 48 h. actives 15% (n = 420,000). Potency, µM (top dose mostly 46.2 µM), for the others: at the top dose activity change, negative = growth inhibition, actives largely listed as inhibitors. AID 686978, 2013; further: potency means the concentration at half of the fitted maximal effect; nearly all actives have a fitted effect of over 55% in size
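Luminescent ATP content (CellTiter-Glo) served as the growth readout. Knockout chicken DT40 cells expressing human TDP1 were exposed to compounds without camptothecin for a minimum 48 hr at 37 °C.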
Giardia kill: Giardia lamblia killing; Giardia lamblia trophozoite viability; activity change, % at 7.66 µM, hits read low; actives 0.15% (n = 340,000); AID 540267; in the data active means activity change below about -80%; inconclusive means between about -30% and that limit;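 further: parasites exposed to compound for two days anaerobically before the ATP read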
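Giardia lamblia trophozoites (100 cells/well) were incubated with compounds for 48 h at 37 deg C under anaerobic conditions. Viability was read as ATP content by one-step luminescence after 15-30 min at room temperature.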
TDP1 cell CPT: DT40-hTDP1 cell growth loss with CPT; chicken DT40 Tdp1-/-;hTDP1 cells + 20 nM CPT, ATP luminescence, 48 h; actives 12% (n = 420,000); Potency, µM (top dose mostly 46.2 µM), without a hit: top-dose activity change, negative = growth inhibition, actives largely listed as inhibitors; further: potency means the concentration at half of the fitted maximal effect; nearly all actives have a fitted effect of over 55% in size
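Cell growth measured by CellTiter-Glo luminescence after a minimum 48 h, 37 C compound exposure with 20 nM CPT in Tdp1-knockout DT40 cells stably expressing hTDP1, seeded 400/well; qHTS titration format.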
IL1B secr inh: inflammasome signaling inhibition, IL-1 beta readout; THP-1 LPS/ATP IL-1B secretion, AlphaLISA, 16 h; hits give low values; activity change, % at 57.5 µM; actives 4.7% (n = 360,000); AID 743279; in the data active means activity change below about -50%; inconclusive means mostly about -30% to -49%
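Secreted IL-1B measured by AlphaLISA bead assay after 16 h compound exposure of THP-1 cells; compounds (final up to 57.5 uM) added 1 h before LPS (250 ng/mL) and ATP (1.25 mM) stimulation; lower signal means less secretion.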
ELG1 DNA repair: ELG1-dependent DNA repair inhibition; actives 2.3% (n = 330,000); HEK293T ELG1-luciferase reporter, luminescence, 16 h; DNA damage induced by 5-fluorouridine; Potency, µM (titrated, usually from 46.1 µM), for the others: at the top dose activity change, negative = inhibition, hits mostly inhibitors; further: potency means the concentration at half of the fitted maximal effect; nearly all actives have a fitted effect of over 55% in size
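HEK293T cells expressing luciferase-tagged ELG1 (2,000/well) received 5-Fluorouridine plus compound or DMSO for 16 hr at 37 °C. Luciferase was read by ONE-Glo luminescence after 30 min at room temperature.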
TDP1 block: TDP1 (human) enzyme inhibition | Q9NUW8 | recombinant TDP1, AlphaScreen DNA substrate cleavage | Potency, µM (series often up to 130 µM), for inactives: top-dose activity change, negative = inhibition, most hits filed as inhibitors | actives 0.28% (n = 350,000); further: potency means the concentration at half of the fitted maximal effect; nearly all actives have a fitted effect of over 40% in size
Target sequence (Q9NUW8 whole entry, looked up): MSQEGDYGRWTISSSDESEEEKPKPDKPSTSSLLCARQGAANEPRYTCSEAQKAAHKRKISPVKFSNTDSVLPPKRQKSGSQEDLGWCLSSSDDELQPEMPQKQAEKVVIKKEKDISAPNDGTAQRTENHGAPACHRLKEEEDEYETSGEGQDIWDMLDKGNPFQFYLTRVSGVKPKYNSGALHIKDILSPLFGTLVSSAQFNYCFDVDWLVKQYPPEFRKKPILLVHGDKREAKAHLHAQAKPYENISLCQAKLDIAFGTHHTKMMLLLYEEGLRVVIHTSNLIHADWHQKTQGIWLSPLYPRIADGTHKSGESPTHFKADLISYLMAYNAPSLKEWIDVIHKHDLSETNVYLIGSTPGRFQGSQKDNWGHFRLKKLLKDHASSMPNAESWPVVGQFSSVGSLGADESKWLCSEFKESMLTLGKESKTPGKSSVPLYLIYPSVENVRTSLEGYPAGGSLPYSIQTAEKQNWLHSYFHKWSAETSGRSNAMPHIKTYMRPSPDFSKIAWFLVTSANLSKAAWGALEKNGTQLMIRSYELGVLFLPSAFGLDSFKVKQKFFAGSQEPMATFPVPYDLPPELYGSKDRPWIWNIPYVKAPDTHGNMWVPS
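Here, a 5' biotin and 3' phosphotyrosine-FITC DNA oligonucleotide reports Tdp1 activity: intact substrate bridges AlphaScreen beads, while cleavage leaves a 3' phosphate and drops signal. All incubations at room temperature.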
Starred values were filed as active, the others as inactive; ? = inconclusive; nt = not tested or not shown; ! = not confirmed by another sample; [ ] = another dose, or the depositor's remark. Unless noted, the call rests on the fitted dose curve; in most records, active means well fitted curve in the direction sought with a large enough effect; inconclusive means small, poorly fitted or top-dose-only effect, or another doubt; inactive means no such curve, though single readings can be large; an effect the other way counts as inactive or inconclusive. On the % scale 0 is the no-effect control and ±100 the full control effect.

SMILES | TDP1 cell noCPT | Giardia kill | TDP1 cell CPT | IL1B secr inh | ELG1 DNA repair | TDP1 block
O=C(NCCc1ccccc1)c1cc(-c2ccccc2)nc2n[nH]c(-c3ccccc3)c12 | ? | nt | ? | nt | nt | 2.7%
Nc1nc(-c2ccccc2)c(N=Nc2cccc3ccccc23)s1 | 16.4µM* | -10.1 | 23.1µM* | -25.6 | 13.8% | 10.8%
COc1ccc(C(=O)n2nc(-c3ccco3)nc2NCc2cccs2)cc1 | ? | nt | ? | nt | nt | 2.5%
COc1ccc(/C=C2\N=C(C(C)(C)C)OC2=O)c(OC)c1 | 8.2µM* | 12.4 | 7.31µM* | 30.9 | 0.0% | 2.8%
FC(F)(F)c1nc2ccccc2n2c(-c3c(Cl)cccc3Cl)nnc12 | 20.6µM* | 0.6 | 25.9µM* | 18.2 | 4.4% | 2.9%
Cc1ncc2c(c1CNC(=O)c1cncs1)CCN(C(=O)c1ccc(-c3ccccc3)cc1)C2 | -24.6% | nt | -2.2%[9.04 µM] | nt | nt | nt
O=C(NC1CCN(Cc2ccc(F)cc2)CC1)c1ccccc1 | -26.9% | 0.5 | -4.3% | 2.0 | 9.3% | nt
Cc1ccc(C2/C(=C(/O)c3ccc4c(c3)CC(C)O4)C(=O)C(=O)N2CCCn2ccnc2)cc1 (stereo not given) | -10.3% | 1.0 | -5.0% | -7.4 | 13.2% | 6.9%
CCN1C(=O)[C@@H]2[C@@H](c3ccc(SC4CCCCC4)c(OC)c3)N3CCC[C@@]3(C(=O)OC)[C@@H]2C1=O | ? | 10.5 | 23.1µM* | -2.6 | -9.8% | 0.8%
CCc1nc2c(OCc3ccccc3C(=O)OC)cccn2c1N(C)C(=O)CC(C)C | 13µM* | nt | 16.4µM* | 9.9 | nt | nt
CN1CCN(c2ccc(NC(=O)COc3ccc4ccccc4c3)cc2)CC1 | ? | 10.6 | ? | 7.8 | ? | nt
CC(=O)N1CCc2cc(S(=O)(=O)NCCC(=O)N3CCN(Cc4ccccc4)CC3)ccc21 | 20.6µM* | 13.5 | ? | 18.8 | ? | 2.0%
CCOC(=O)c1ccc(NC2c3ccccc3C(=O)N2c2cccnc2)cc1 (stereo not given) | 10.3µM* | -8.5 | 11.6µM* | 41.3 | 13.9% | 2.6%
Cc1ccc(NC(=O)C2CCCN(c3ncccn3)C2)cc1C (stereo not given) | -27.8% | 4.5 | -9.7% | -6.4 | ? | 10.0%
O=S(=O)(c1ccc(NC(=S)N2CCCCC2CO)cc1)N1CCOCC1 (stereo not given) | ? | nt | -19.6% | 2.5 | nt | nt
COc1cccc(Nc2c3c(nc4c(-c5ccccc5)c(C)nn24)CCC3)c1 | 13µM* | 13.3 | 5.8% | 1.1 | ? | -8.0%
CCC1Oc2ccccc2N(CC(=O)NCc2cc(OC)ccc2OC)C1=O (stereo not given) | 13µM* | nt | ? | nt | nt | 10.4%
COc1ccc(Cl)cc1NC(=O)CSc1nc(=O)n(CCN(C)C)c2c1CCCC2 | ? | -11.6 | 16.4µM* | ? | -3.2% | nt
COc1ccc(-c2[nH]c(-c3cccc(OC)c3)nc2SCC(=O)NC2CCCC2)cc1 | 23.1µM* | -5.4 | 20.6µM* | -23.1 | ? | 12.5%
CCOC(=O)c1ccc(NC(=O)Cn2nc(SC)c(S(=O)(=O)c3ccc(Cl)cc3)c2N)cc1 | 20.6µM* | nt | ? | nt | nt | 3.6%
O=C(NCc1ccccc1)c1cc(C2COCCN2C(=O)c2ccc(Cl)cc2)on1 (stereo not given) | -29.0% | nt | -3.4% | 2.9 | nt | nt
COc1ccc(CNC(=O)c2cc(-c3ccc(OC)cc3)nc3n[nH]c(-c4cccc([N+](=O)[O-])c4)c23)cc1 | -19.5% | nt | -4.3% | nt | nt | -0.5%
CC(=O)c1sc(NC(=O)Cc2c(F)cccc2Cl)nc1C | ? | -10.4 | -5.6% | -2.7 | 7.4% | nt
CCN(c1ccccc1)S(=O)(=O)c1c(-c2ccc(C)cc2)csc1C(=O)OC | 14.6µM* | 3.6 | 18.4µM* | nt | nt | 0.6%
CC(C)N1C(=O)S/C(=C/c2cccnc2)C1=O | -29.5% | -7.3 | -25.1% | -29.1 | ? | 0.0%
SMILES | TDP1 cell noCPT | Giardia kill | TDP1 cell CPT | IL1B secr inh | ELG1 DNA repair | TDP1 block
CCc1ccc(NC(=O)c2nn(-c3ccc(OC)cc3)c(=O)c3c2c2ccccc2n3C)cc1 | 3.2% | nt | 4.2% | nt | nt | 0.0%
CCc1nnc(NC(=O)Cc2ccc(OC)c(OC)c2)s1 | 8.1% | 7.3 | -0.1% | 5.6 | 0.1% | 2.5%
COc1ccc(NC(=O)CS(=O)(=O)c2cccc(Cl)c2)cc1 | 23.1µM* | 0.0 | ? | -25.3 | 4.4% | nt
O=C(Nc1ccc(F)cc1)c1cccc(N2C(=O)C3C4C=CC(C5CC45)C3C2=O)c1 (stereo not given) | ? | -2.5 | 16.4µM* | -74.8* | 16.4µM* | 3.1%
Cc1ccc2nc(/C(C#N)=C/c3ccc(-c4ccccc4C(=O)O)o3)[nH]c2c1 | 3.6% | 2.1 | -2.2% | -7.5 | -2.2% | nt
CCCCn1c(CCCNC(=O)c2ccco2)nc2ccccc21 | 14.6µM* | 3.4 | ? | 35.9 | -6.5% | 3.8%
CC(=O)Nc1nc2cc3c(cc2s1)OCCO3 | 23.1µM* | 0.6 | ? | ? | ? | nt
CCCCN(CCCC)C(=S)[S-].CCCCN(CCCC)C(=S)[S-].[Zn+2] | -3.3% | nt | 14.7% | nt | nt | nt
COc1ccc(CN(Cc2ccccc2)C(=O)c2ccncc2)cc1COc1ccc(NC(C)=O)cc1 | 11.2µM* | 4.6 | ? | nt | nt | -1.9%
COc1ccc(/C=N/NC(=O)c2ccco2)cc1Cn1nc(C)c([N+](=O)[O-])c1C | 18.4µM* | -8.5 | ? | 20.3 | -2.5% | 8.0%
CCOCCCn1c(SCC(=O)Nc2ccc(C)cc2)nc2ccccc2c1=O | 14.6µM* | nt | 16.4µM* | nt | nt | 1.5%

Assay outcomes from PubChem BioAssay.
